An excerpt weighted towards active compounds, which were near 0.9% of everything screened.
MazF activator: increases E. coli MazEF RNase cleavage of RNA | P0AE70 | FAM/BHQ RNA-DNA oligo cleavage fluorescence, 5 h | activation, % at 20 µM | 0.32% of 350,000 active | AID 504720; in the data active = activation above about 50%
Target sequence (P0AE70 whole entry, looked up): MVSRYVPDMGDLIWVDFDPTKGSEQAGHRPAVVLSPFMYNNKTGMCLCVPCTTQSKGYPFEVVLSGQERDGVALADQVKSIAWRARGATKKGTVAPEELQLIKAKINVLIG
3CLpro inhibitor: SARS-CoV 3CLpro protease inhibition; recombinant SARS-CoV 3CLpro, quenched FRET peptide cleavage; inhibition, % at 6 µM; 0.14% of 290,000 active; in the data active = inhibition above about 12%
SSB-PriA inh: K. pneumoniae PriA-SSBct interaction inhibition; 0.6% of 430,000 active; AlphaScreen SSBct-PriA binding, biotinylated peptide; inhibition, % at 33 µM; in the data active = inhibition mostly above about 37%, no sharp cut-off; inactive = mostly below about 20%;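 also: plate controls were negative control peptide for no effect and reference peptide for full effect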
Y pestis TopoI: Y. pestis Topo-I inhibition via cleavage products; Y. pestis Topo-I cleavage product accumulation, plate reader; activity, % at 10 µM; 0.064% of 360,000 active; in the data active = activity above about 50%, passing the limit was not always enough
The depositor's hits bear a star; ! = repeats disagree.

O=C(O)CNC(=O)CC1SC(=NN=C2CSC(=O)N2)NC1=O (configuration not stated) was read as SSB-PriA inh 95.5*.
Screening Cc1ccc2sc(N(CCN(C)C)C(=O)c3ccc4c(c3)OCCO4)nc2c1C returned SSB-PriA inh 40.0*.
CCCNS(=O)(=O)c1ccc(CCC(=O)Nc2cc(Cl)ccc2Oc2ccccc2)cc1 was read as MazF activator 0.5, 3CLpro inhibitor 3.0, SSB-PriA inh -12.0 and Y pestis TopoI 18.3.
`C#CCN1C(=O)S/C(=C\c2ccc(N3CCOCC3)cc2C)C1=O` gave MazF activator 310.0*, 3CLpro inhibitor -10.7, SSB-PriA inh -8.6 and Y pestis TopoI -2.3.
O=C(NN=Cc1cccs1)c1cc(-c2ccc3ccccc3c2)n[nH]1 was read as SSB-PriA inh 2.5.
Cc1ccc(C(=O)CSc2nnc3scc(-c4ccccc4)n23)cc1C was read as SSB-PriA inh -9.0.
For CCCc1cc(NCCc2ccc(OC)c(OC)c2)n2c(nc3ccccc32)c1C#N the results were SSB-PriA inh -10.0.
Cn1c(=O)c(/C=C/c2cccnc2)nc2ccccc21 was read as SSB-PriA inh 9.0.
Screening O=C(Cc1cc(=O)[nH]c(SCc2cccc(Cl)c2)n1)NCc1cccs1 returned SSB-PriA inh -2.0.
For CC(C)=NNc1nc2ccccc2[nH]1 the results were SSB-PriA inh 69.0*.
`CC(C)(C)OC(=O)NCCCCCc1nnc(SCc2ccccc2)o1` gave MazF activator 1.9, 3CLpro inhibitor 0.7, SSB-PriA inh -22.6 and Y pestis TopoI 56.9*.
CCN(C(=O)COC(=O)c1c2c(nc3ccccc13)CCC2)c1c(N)n(Cc2ccccc2)c(=O)[nH]c1=O was read as MazF activator -3.1, SSB-PriA inh 8.7 and Y pestis TopoI 15.0.
Nc1nonc1C(=O)NCCNCc1cc(Br)ccc1OCc1ccc(F)cc1 was read as MazF activator 0.4, 3CLpro inhibitor -3.9, SSB-PriA inh -4.9 and Y pestis TopoI 4.1.
For CCCCNC(=S)NCc1ccc2c(c1)cc(C)n2C the results were MazF activator 14.5, 3CLpro inhibitor 2.6, SSB-PriA inh 82.5* and Y pestis TopoI 3.7.
Screening N#Cc1c(NC(=O)c2cccc(C(F)(F)F)c2)sc2c1CCC2 returned SSB-PriA inh -13.0.
For O=C(c1ccoc1)N1CCN(c2cc(-n3cncn3)ncn2)CC1 the results were SSB-PriA inh -7.0.
`CC(C)C(=O)NNC(=O)c1ccccn1` gave MazF activator 2.1, 3CLpro inhibitor 1.0, SSB-PriA inh -12.5 and Y pestis TopoI -0.7.
Screening Cc1cc(C)nc(SCCCNC(=O)Nc2cc(C)on2)n1 returned SSB-PriA inh 6.0.
CCCCN1CC(=O)N2[C@H]3c4cc(C)ccc4OC[C@@H]3[C@H](c3ccccc3)[C@]2(C)C1=O was read as MazF activator 87.0*, SSB-PriA inh 2.4 and Y pestis TopoI 23.5.
Screening CC1CCc2c(sc(Nc3nc4c(F)cccc4s3)c2C(N)=O)C1 (configuration not stated) returned MazF activator 25.2, 3CLpro inhibitor -0.6, SSB-PriA inh 51.0*! and Y pestis TopoI 11.0.
CC(=NNC(=O)C1CCCN(S(=O)(=O)c2ccccc2)C1)c1ccccn1 (configuration not stated) was read as SSB-PriA inh 48.8*.
COc1ccccc1N1COc2ccc3c(=O)c(-c4ccccc4)coc3c2C1 was read as SSB-PriA inh 32.0*.
`CCN1/C(=C/c2ccc3cc(C)ccc3[n+]2CC)Sc2cc(C)ccc21` gave MazF activator 74.9*, 3CLpro inhibitor -17.2, SSB-PriA inh 36.6 and Y pestis TopoI -3.0.
Cc1nsc(C(=O)NCCCN2CCCC2=O)n1 was read as SSB-PriA inh -8.0.
For CSc1ccc2nc(N3CCNCC3)sc2c1 the results were SSB-PriA inh 15.0.
For Nc1nc2c(s1)CCc1ccccc1-2 the results were MazF activator 3.1, 3CLpro inhibitor -3.7, SSB-PriA inh 56.0*! and Y pestis TopoI -1.1.
`CN(C)S(=O)(=O)c1cccc(NC(=O)CNC2CCCCC2)c1` gave MazF activator 10.2, 3CLpro inhibitor 0.0, SSB-PriA inh -10.6 and Y pestis TopoI 3.1.
COc1cccc(-c2sc3ccccc3c2-c2ccc(OCCN3CCCC3)cc2)c1 was read as MazF activator 12.1, SSB-PriA inh 26.0 and Y pestis TopoI -18.1.

High-throughput results (PubChem BioAssay)
